# The full data set covers some 7,900 targets. This sample favours those with a hit. About 0.6% of all pairs of compound and target were hits. Values without a mark were called inactive.
# Key:
# Test in all cases: log2 fold change, soluble protein after heating vs DMSO (PISA); higher = thermal stabilisation; K562 cells, 10 uM, 30 min; active = over 0.2 and 3.5 SD of the protein, either way, in both replicates (recomputed)
# YAE1 = YAE1 (UniProt Q9NRH1)
# Procedure, shortened: (§1)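 Values are thermal stability changes relative to control samples and are taken from duplicates. They are stated as log2 fold changes. Before quantification by TMTpro 16plex LC-MS/MS with equalised channel sums, K562 cells at 2×10^6 cells/mL were treated with 10 μM compound for 30 min, heated in aliquots for 3 min across 48°C-58°C, pooled, extracted in PBS with 0.5% NP-40 at 4°C, and centrifuged at 21,000xg for 90 min to give the soluble supernatant.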
# YBX1 = YBX1 (UniProt P67809)
# Procedure, shortened: as §1
# YES1 = YES1 (UniProt P07947)
# Procedure, shortened: as §1
# YIPF4 = YIPF4 (UniProt Q9BSR8)
# Procedure, shortened: as §1
# YIPF5 isoform 3 = YIPF5 isoform 3 (UniProt Q969M3)
# Procedure, shortened: as §1
# YIPF6 = YIPF6 (UniProt Q96EC8)
# Procedure, shortened: as §1
# YLPM1 = YLPM1 (UniProt P49750)
# Procedure, shortened: as §1
# YOD1 = YOD1 (UniProt Q5VVQ6)
# Procedure, shortened: as §1
# YPEL5 = YPEL5 (UniProt P62699)
# Procedure, shortened: as §1
# Sequence of YLPM1 (P49750 whole entry, looked up): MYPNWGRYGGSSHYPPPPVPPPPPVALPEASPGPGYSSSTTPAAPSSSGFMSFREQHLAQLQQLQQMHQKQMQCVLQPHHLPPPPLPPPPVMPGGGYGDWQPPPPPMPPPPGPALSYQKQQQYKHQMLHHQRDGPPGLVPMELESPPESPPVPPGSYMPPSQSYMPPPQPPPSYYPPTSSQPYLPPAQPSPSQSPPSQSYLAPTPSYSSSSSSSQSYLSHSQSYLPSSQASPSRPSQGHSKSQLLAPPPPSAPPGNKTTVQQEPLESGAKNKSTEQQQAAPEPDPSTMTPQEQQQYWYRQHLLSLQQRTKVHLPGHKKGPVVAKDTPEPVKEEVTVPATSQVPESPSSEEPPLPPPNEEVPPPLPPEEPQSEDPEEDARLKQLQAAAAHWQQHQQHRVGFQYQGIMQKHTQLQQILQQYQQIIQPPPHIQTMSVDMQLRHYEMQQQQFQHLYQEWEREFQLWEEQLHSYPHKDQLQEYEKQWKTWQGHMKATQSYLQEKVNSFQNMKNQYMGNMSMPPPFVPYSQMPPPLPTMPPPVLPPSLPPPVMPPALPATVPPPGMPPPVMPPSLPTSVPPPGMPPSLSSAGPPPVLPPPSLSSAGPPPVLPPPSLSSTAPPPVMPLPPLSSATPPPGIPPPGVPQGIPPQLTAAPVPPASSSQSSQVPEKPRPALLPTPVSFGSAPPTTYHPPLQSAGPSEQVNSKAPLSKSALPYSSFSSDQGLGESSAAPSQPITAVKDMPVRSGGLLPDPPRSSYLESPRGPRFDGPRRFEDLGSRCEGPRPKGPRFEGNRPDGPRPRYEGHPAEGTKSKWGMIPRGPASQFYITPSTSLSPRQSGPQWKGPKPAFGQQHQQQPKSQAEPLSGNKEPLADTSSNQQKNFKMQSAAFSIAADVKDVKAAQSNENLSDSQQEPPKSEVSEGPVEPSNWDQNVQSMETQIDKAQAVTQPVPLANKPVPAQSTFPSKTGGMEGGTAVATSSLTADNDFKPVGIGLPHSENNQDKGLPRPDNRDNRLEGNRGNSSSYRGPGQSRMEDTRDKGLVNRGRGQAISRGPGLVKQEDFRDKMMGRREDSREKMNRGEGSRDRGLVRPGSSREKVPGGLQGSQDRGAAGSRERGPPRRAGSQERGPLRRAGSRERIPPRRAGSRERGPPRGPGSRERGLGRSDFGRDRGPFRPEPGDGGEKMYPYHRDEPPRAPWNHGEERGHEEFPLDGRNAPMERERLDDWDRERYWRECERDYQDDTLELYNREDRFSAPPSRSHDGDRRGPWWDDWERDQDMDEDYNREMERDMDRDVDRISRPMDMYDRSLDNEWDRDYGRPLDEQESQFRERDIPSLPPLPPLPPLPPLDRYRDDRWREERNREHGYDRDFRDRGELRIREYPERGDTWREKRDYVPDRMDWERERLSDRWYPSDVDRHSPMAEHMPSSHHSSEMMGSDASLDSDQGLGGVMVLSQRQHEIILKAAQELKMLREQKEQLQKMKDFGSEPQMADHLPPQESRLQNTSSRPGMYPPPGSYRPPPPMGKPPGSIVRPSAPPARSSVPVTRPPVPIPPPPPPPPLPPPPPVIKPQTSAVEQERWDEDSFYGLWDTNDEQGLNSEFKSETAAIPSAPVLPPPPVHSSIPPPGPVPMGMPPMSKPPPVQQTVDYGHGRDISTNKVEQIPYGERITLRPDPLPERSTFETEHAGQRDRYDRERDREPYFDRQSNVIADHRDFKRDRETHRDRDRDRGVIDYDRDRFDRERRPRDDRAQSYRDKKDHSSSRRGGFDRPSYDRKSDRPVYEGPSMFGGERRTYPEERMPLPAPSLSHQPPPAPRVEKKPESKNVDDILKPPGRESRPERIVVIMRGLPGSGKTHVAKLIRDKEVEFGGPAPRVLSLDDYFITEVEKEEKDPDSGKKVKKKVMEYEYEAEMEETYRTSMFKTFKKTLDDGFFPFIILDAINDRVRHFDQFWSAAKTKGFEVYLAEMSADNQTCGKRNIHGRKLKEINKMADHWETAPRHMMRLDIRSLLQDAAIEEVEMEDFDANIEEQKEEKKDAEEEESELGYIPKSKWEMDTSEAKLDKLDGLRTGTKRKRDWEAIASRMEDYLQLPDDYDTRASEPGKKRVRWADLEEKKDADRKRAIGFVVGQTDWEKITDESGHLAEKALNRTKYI
# Sequence of YPEL5 (P62699 whole entry, looked up): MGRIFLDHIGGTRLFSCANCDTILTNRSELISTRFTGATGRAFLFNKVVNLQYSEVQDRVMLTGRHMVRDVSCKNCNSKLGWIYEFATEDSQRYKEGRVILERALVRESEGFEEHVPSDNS
# Sequence of YIPF5 isoform 3 (Q969M3 whole entry, looked up, canonical isoform): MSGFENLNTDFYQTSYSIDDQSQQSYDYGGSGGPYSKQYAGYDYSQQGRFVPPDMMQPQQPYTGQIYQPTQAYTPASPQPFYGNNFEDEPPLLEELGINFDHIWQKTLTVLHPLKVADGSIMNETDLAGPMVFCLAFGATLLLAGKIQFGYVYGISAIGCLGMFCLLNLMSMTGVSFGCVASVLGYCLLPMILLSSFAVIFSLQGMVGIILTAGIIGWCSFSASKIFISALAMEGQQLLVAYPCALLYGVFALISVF
# Sequence of YOD1 (Q5VVQ6 whole entry, looked up): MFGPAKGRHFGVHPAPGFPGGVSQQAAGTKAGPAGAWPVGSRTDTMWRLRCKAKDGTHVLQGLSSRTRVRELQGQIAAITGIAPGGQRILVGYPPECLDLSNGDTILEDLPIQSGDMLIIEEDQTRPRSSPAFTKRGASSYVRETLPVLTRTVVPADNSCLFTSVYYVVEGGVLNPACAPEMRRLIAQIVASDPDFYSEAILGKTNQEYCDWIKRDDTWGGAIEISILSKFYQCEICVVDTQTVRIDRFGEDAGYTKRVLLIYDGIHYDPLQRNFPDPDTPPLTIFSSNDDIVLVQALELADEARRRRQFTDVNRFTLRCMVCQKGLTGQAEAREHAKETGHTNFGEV
# Sequence of YBX1 (P67809 whole entry, looked up): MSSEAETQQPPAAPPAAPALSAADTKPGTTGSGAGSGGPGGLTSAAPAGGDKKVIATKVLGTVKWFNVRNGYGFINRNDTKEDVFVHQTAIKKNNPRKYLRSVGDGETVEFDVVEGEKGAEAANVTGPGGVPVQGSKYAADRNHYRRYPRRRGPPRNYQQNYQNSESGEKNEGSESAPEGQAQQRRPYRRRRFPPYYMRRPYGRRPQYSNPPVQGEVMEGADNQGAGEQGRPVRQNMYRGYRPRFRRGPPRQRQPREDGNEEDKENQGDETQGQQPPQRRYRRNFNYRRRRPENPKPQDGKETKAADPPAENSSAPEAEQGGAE
# Sequence of YIPF6 (Q96EC8 whole entry, looked up): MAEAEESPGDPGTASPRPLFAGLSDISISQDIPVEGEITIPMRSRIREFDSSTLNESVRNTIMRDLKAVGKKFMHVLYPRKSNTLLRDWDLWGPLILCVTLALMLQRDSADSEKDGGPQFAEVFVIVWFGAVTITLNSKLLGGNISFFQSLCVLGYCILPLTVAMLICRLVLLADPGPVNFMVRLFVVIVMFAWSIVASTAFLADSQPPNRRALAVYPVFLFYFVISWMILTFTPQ
# Sequence of YAE1 (Q9NRH1 whole entry, looked up): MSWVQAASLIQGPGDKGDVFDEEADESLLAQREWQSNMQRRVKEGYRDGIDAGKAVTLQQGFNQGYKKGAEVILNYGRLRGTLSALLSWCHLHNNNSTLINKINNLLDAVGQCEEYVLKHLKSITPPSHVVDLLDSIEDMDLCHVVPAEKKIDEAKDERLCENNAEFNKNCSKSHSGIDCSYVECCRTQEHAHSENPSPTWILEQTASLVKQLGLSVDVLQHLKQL
# Sequence of YIPF4 (Q9BSR8 whole entry, looked up): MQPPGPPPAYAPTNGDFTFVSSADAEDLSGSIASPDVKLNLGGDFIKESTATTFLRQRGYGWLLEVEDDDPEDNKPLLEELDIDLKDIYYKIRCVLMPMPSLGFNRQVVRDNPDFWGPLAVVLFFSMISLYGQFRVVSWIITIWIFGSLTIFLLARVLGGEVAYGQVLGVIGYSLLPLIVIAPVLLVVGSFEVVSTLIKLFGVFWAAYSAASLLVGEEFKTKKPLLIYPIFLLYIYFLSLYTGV
# Sequence of YES1 (P07947 whole entry, looked up): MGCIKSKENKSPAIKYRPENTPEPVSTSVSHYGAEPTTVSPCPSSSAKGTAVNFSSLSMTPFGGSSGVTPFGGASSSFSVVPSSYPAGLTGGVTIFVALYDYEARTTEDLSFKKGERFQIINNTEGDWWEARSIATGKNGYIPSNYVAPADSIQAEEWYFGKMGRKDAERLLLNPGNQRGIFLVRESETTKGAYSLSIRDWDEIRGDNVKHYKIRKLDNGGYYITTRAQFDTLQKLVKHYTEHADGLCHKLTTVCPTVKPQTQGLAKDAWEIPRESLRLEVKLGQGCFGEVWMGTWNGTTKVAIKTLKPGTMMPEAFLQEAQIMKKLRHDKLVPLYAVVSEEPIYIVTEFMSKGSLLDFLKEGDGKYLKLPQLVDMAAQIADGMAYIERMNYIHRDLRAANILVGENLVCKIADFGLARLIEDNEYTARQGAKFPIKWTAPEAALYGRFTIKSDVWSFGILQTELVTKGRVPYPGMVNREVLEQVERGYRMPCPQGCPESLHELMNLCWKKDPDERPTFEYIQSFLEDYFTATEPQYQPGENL
Structure (SMILES),log2 fold change (YAE1),log2 fold change (YBX1),log2 fold change (YES1),log2 fold change (YIPF4),log2 fold change (YIPF5 isoform 3),log2 fold change (YIPF6),log2 fold change (YLPM1),log2 fold change (YOD1),log2 fold change (YPEL5)
NC(=O)c1ccc2nc(-c3ccc(Oc4ccc(Cl)cc4)cc3)[nH]c2c1,0,-0.033,0.049,-0.039,0.012,0.005,0.033,0.019,-0.021
Cc1nc(Nc2n[nH]c3c2CN(C(=O)N[C@H](CN(C)C)c2ccccc2)C3(C)C)c2sccc2n1,0.104,0.149,-0.746 (active),0.004,0.016,-0.042,-0.075,-0.089,-0.118
COc1cc(Nc2ncc3c(n2)-c2ccc(Cl)cc2C(c2c(F)cccc2OC)=NC3)ccc1C(=O)O [alisertib],-0.065,-0.066,-0.211,-0.134,-0.009,0.419,0.017,0.19,0.086
Cn1c2cc(S(C)=O)sc2c2cnn(Cc3cccc(N)c3)c(=O)c21 (centres undefined),0.046,0.183,0.053,-0.06,0.043,-0.097,-0.057,-0.04,0.132
CS(=O)(=O)N1CCN(Cc2cc3nc(-c4cccc5[nH]ncc45)nc(N4CCOCC4)c3s2)CC1 [pictilisib],0.021,0.033,0.093,0.15,0.027,0.107,0.065,-0.001,0.172
CS(=O)(=O)CCNCc1ccc(-c2ccc3ncnc(Nc4ccc(OCc5cccc(F)c5)c(Cl)c4)c3c2)o1 [lapatinib],-0.052,0.317,0.057,-0.13,-0.163,0.061,-0.028,0.01,-0.113
CCn1cc(-c2ccnc3[nH]c(-c4cccc(CN(C)C)c4)cc23)c(-c2ccc(NC(=O)N(C)C)cc2)n1,-0.015,0.249,-0.241,0.037,0.06,0.103,-0.012,-0.101,-0.072
CN(C)CC(=O)Nc1ccc2[nH]c(=O)c3ccccc3c2c1,-0.108,-0.134,-0.075,0.09,0.014,-0.012,-0.037,0.043,0.008
Fc1ccc(Cl)cc1-c1nc(Nc2ccncc2)c2nccnc2n1,0.007,-0.273,-0.179,-0.014,0.024,0.138,0.057,0.021,-0.028
CN1CC[C@H](c2c(O)cc(O)c3c(=O)cc(-c4ccccc4Cl)oc23)[C@H](O)C1 [alvocidib],0.249 (active),0.295,-0.029,0.027,0.003,0.022,0,-0.088,-0.234
CO[C@H]1C[C@@H]2CC[C@@H](C)[C@@](O)(O2)C(=O)C(=O)N2CCCC[C@H]2C(=O)O[C@H]([C@H](C)C[C@@H]2CC[C@H](n3cnnn3)[C@H](OC)C2)CC(=O)[C@H](C)/C=C(\C)[C@@H](O)[C@@H](OC)C(=O)[C@H](C)C[C@H](C)/C=C/C=C/C=C/1C [zotarolimus],0,-0.048,0.053,0.015,0.006,-0.026,-0.001,0.05,0.05
COc1cc2ncnc(Nc3ccc(F)c(Cl)c3)c2cc1OCCCN1CCOCC1 [gefitinib],-0.016,-0.096,-0.045,0.038,0.024,0.005,0.002,0.006,-0.239
Cc1ccc(Sc2cncc3sc(C(N)=O)cc23)cc1,-0.012,-0.124,0.03,-0.023,0.071,-0.018,-0.008,0.009,0.01
O=C1NC(=O)/C(=C\c2ccc3nccnc3c2)S1,-0.037,-0.009,-0.09,0.04,0.009,0.025,0.046,0.129,-0.002
Cn1cc(-c2ccc3c(c2)CCN3C(=O)Cc2cccc(C(F)(F)F)c2)c2c(N)ncnc21,-0.095,-0.199,-0.284,0.03,-0.014,-0.035,0.077,0.023,-0.077
CC[C@@H]1C(=O)N(C)c2cnc(Nc3ccc(C(=O)N[C@H]4CC[C@H](N5CCN(CC6CC6)CC5)CC4)cc3OC)nc2N1C(C)C [volasertib],-0.101,0.508,-0.038,0.134,0.058,-0.037,-0.265 (active),-0.247,-0.022
CN(CCOc1ccc(C[C@@H]2SC(=O)NC2=O)cc1)c1ccccn1 (racemic) [rosiglitazone],0.062,-0.074,0.013,0.005,0.003,0.027,0.047,0.029,-0.048
COc1cc2nc(-c3cc(F)ccc3O)nc(N[C@@H]3CNC[C@H]3C(C)(C)O)c2cc1OC,0.125,-0.054,-0.052,-0.094,0.13,0.043,0.1,0.018,0.096
Cc1ccc(C(=O)N(CCCN)[C@@H](c2nc3cc(Cl)ccc3c(=O)n2Cc2ccccc2)C(C)C)cc1 [ispinesib],0.063,-0.093,-0.097,-0.024,0.08,0.02,0.034,-0.042,-0.039
FC(F)(F)c1ccc(/C=C/c2nc(COc3ccc(CCCCn4ccnn4)cc3)co2)cc1 [mubritinib],-0.062,-0.031,-0.067,0.024,0.012,0.036,-0.038,0.108,-0.202
CCCc1cc(C)[nH]c(=O)c1CNC(=O)c1cc(-c2ccnc(N3CCN(C)CC3)c2)cc2c1cnn2C(C)C,-0.083,0.055,0.075,-0.036,-0.005,-0.067,0.083,-0.017,0.014
C[C@@H]1COCCN1c1cc(C2(S(C)(=O)=O)CC2)nc(-c2cccc3[nH]ccc23)n1,-0.039,-0.368,-0.035,0.095,0.019,0.076,0.015,0.055,-0.079
CC[C@H](C)[C@H](NC(=O)[C@H]([C@@H](C)CC)N(C)C(C)=O)C(=O)N[C@H](C(=O)N[C@@H](CC(C)C)C(=O)[C@@]1(C)CO1)[C@@H](C)O [epoxomicin],0.118,-0.191,0.009,-0.005,0.023,0.013,0.059,0.051,-0.052
CNc1nc(-c2ccc3c(N)n[nH]c3c2)cc(N2C[C@@H](C(=O)NC3CCCCC3)CC[C@H]2C)n1,-0.092,0.044,-0.037,-0.082,-0.115,-0.039,0.006,0.011,-0.06
CCN(CCCOc1ccc2c(Nc3cc(CC(=O)Nc4cccc(F)c4)[nH]n3)ncnc2c1)CCOP(=O)(O)O [barasertib],0.097,-0.127,-0.006,0.026,-0.08,-0.041,0.03,0.051,0.121
Cc1ccc(NC(=O)c2ccc(CN3CC[C@H](N(C)C)C3)c(C(F)(F)F)c2)cc1Nc1nccc(-c2cncnc2)n1 [bafetinib],0.013,0.146,0.049,-0.045,-0.028,-0.169,0.083,-0.07,0.064

# — the supplement of paper PMC10849652
